Data: PubChem BioAssay AID624330 (Southern Research Specialized Biocontainment Screening …, 2012)
The campaign covered roughly 340,000 compounds. About 2,100 (0.62%) were called active.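 Rule for the calls: active = first-screen hits whose inhibition reached a set limit at any dose in the follow-up dose series; inconclusive = inhibition above the set first-screen limit but never retested; inactive = the rest.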 Not all results are given here. Measured potencies and affinities stand elsewhere.

Molecular target: Rac GTPase-activating protein 1 (Homo sapiens) (UniProt Q9H0H5)
Assay: MgcRacGAP GTPase-activating activity inhibitors, confirmation, biochemical, ADP Hunter fluorescence, primary and confirmatory (AID 624330);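 note: fluorescence reports GDP produced by GAP-driven GTP hydrolysis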
Settings: MgcRacGAP-stimulated Rac1 GTP hydrolysis, at 30 µM, stronger effect = higher value, GST-tagged Rac1 F28L mutant substrate

Rac GTPase-activating protein 1 (Homo sapiens), sequence (Q9H0H5 whole entry, looked up): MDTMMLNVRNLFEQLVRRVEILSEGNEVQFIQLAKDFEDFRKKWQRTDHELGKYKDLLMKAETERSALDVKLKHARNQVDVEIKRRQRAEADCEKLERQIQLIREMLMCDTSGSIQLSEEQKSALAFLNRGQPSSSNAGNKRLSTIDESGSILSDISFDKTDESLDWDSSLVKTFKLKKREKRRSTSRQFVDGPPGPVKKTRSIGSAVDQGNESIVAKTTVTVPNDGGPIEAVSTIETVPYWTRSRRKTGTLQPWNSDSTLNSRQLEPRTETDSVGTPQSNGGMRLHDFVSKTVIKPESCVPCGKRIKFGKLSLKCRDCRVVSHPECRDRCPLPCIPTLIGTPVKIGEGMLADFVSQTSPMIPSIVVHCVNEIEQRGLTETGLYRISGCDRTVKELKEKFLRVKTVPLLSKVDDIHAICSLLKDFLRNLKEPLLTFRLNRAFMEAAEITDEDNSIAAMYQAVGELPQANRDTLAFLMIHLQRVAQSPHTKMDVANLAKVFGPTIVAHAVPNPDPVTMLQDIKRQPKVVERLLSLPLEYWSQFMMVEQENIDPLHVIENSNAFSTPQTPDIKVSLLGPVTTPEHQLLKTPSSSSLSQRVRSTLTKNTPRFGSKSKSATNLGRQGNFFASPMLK

inhibition, inactive:
COc1ccc(N2CCN(C(CNC(=O)OCc3ccccc3)c3ccco3)CC2)cc1 (stereo not given) 23%
COc1ccc(C2(C)NC(=O)N(CC(=O)Nc3c(C)n(C)n(-c4ccccc4)c3=O)C2=O)cc1 (stereo not given) -6.4%
CC(C)(C)OC(=O)C[C@@H]1C/C=C\C[C@H](CC(=O)N(CCO)Cc2ccccc2)C(=O)N[C@H](Cc2ccccc2)COC1=O -1.04%
N#C/C(=C\c1ccc(-c2ccc(C(=O)O)cc2)o1)c1nc2ccccc2[nH]1 2.64%
N#C/C(=C\c1ccc(N2CCOCC2)c([N+](=O)[O-])c1)c1nc2ccccc2[nH]1 1.39%
N#C/C(=C\c1ccc(Sc2ccccc2)o1)c1nc2ccccc2[nH]1 11.4%
N#C/C(=C\c1cc([N+](=O)[O-])c(N2CCOCC2)cc1N1CCOCC1)c1nc2ccccc2[nH]1 6.08%
CC1CN(C(=O)COC(=O)c2ccc3ccccc3c2)CC(C)O1 (stereo not given) 8.18%
CCCCOC(=O)c1cccc(NC(=O)CC)c1 -6.05%
O=C(C[C@H]1C/C=C\C[C@H](NC(=O)OCC2c3ccccc3-c3ccccc32)C(=O)OC[C@H](Cc2ccccc2)NC1=O)N[C@H](CO)Cc1ccccc1 3.81%
CC(OC(=O)CC(C)c1ccccc1)C(=O)Nc1ccc(Cl)cn1 (stereo not given) 4.3%
C/C=C/c1ccc(O)c(OC)c1 21.3%
CCCc1nc2ccccc2c(=O)n1/N=C/c1ccc(O)cc1 6.59%
COc1ccc(/C=C/c2nc(N)nc(-c3ccccc3O)n2)cc1OC 4.75%
COc1ccc(/C=C/c2nc3ccccc3c(=O)n2-c2cccc(C(=O)O)c2)cc1 6.96%
CCCc1nc2ccccc2c(=O)n1/N=C/c1ccccc1O 11.4%
COc1ccc(-n2c(/C=C3\C(=O)N(C)c4ccccc43)nc3ccccc3c2=O)cc1 9.39%
COc1cc(/C=N/n2c(C)nc3ccccc3c2=O)cc(OC)c1O 7.15%
COc1ccc(/C=N/n2c(C)nc3ccccc3c2=O)cc1OC 3.76%
O=C(CN1CCN(C(=O)C2CCCO2)CC1)Nc1cc(C(F)(F)F)ccc1Cl (stereo not given) 4.9%
CCOC(=O)C1CCN(C(=O)c2cc(S(=O)(=O)N3CCCCCC3)ccc2OC)CC1 0.78%
CCCCNC(=O)NC(C(=O)OC)C12CC3CC(CC(C3)C1)C2 (stereo not given) 0.62%
CCCN(CCC)CCNS(=O)(=O)c1ccc2c(c1)CCN2C(=O)C1CCC1 12.9%
CCCCN(CCCC)S(=O)(=O)c1ccc(NS(=O)(=O)c2ccc(NC(C)=O)cc2)cc1 5.52%
COc1ccc(-c2nn(-c3ccccc3)cc2C(=O)NC2CCCCC2C)cc1 (stereo not given) 7.37%
CCOCCCNC(=O)C1CCCN(S(=O)(=O)c2ccc(-n3cnnn3)cc2)C1 (stereo not given) 1.87%
CCOC(=O)c1ccc(NC(=S)NCCCn2ccnc2)cc1 -38.2%
COc1ccc(CCN2CN(S(=O)(=O)c3ccccc3)c3nc4ccccc4nc32)cc1OC 2.57%
CCOc1ccc(NC(=S)N(Cc2ccc(N(C)C)cc2)Cc2ccco2)cc1 1.67%
O=C(O)C1CCCN1S(=O)(=O)c1ccc2ccccc2c1 (stereo not given) -1.39%
COC(=O)c1cccc(NS(=O)(=O)c2ccc(OC)c(OC)c2)c1C 4.85%
O=C(CCCc1cccs1)Nc1nc(-c2ccc(F)cc2)cs1 9.23%
O=C(c1cccs1)N1CCN(c2ncc(C(F)(F)F)cc2Cl)CC1 8.94%
O=C(Cc1ccc(Cl)cc1)Nc1ccc2c(c1)C(=O)NC2=O 10.3%
COc1ccc(-c2c(-c3ccsc3)oc(=O)c3cc(OC)c(OC)cc23)cc1 3.56%
COc1ccc(/C=C/c2ccc3cccc(O)c3n2)cc1Br 5.56%
COc1cc(/C=C/c2ccc3cccc(O)c3n2)cc(OC)c1OC 3.89%
CCOc1cc(/C=C/c2nc3ccccc3c(=O)[nH]2)ccc1O 11.1%
O=C(O)c1ccc(-n2c(/C=C/c3ccccc3)nc3ccccc3c2=O)cc1 -4%
COc1ccc(/C=N/Nc2nc3ccccc3c(=O)n2-c2ccccc2)cc1OC 8.28%
O=C(O)c1cccc(-n2c(/C=C/c3ccccc3)nc3ccccc3c2=O)c1 -7.35%
Cc1cc(C)cc(Nc2c3c(nc4ncnn24)CCC3)c1 8.12%
CCC1=C(OC(=O)N(CC)CC)N2C(=O)OC(=NCCOC)[C@]2(Cc2ccccc2)[C@H]2C1=CC[C@H]1C(=O)N(CC(=O)OC)C(=O)[C@H]12 11.9%
CN(C(=O)c1cccc(NC(=O)Cc2ccc(NC(=O)C3CCN(C(=O)C4CC4)CC3)cc2)c1)C1CCC1 6.53%
O=C(NCc1cccnc1)C1CC(c2cccc(Br)c2)=NO1 (stereo not given) 0.07%
CC(C(=O)NCc1ccc(F)cc1)c1ccc([N+](=O)[O-])cc1 (stereo not given) 8.32%
CN1CCN(S(=O)(=O)c2ccc(Oc3ccc(F)cc3Br)nc2)CC1 6.58%
CCC1CCCCN1C(=S)NC(=O)c1cc(Br)ccc1Cl (stereo not given) 4.56%
CCc1nnc(NC(=O)Cn2nnc(-c3ccccc3F)n2)s1 5.2%
CCCCCCCn1c2c(c(=N)c3ccccc31)CCC2 9.88%
CCCCCn1c2c(c(=N)c3ccccc31)CCC2 7.04%
O=C(CN1CCC(NC(=O)Nc2ccccc2)CC1)Nc1ccccc1F 5.94%
Cc1ccc(S(=O)(=O)N(C)c2ccccc2C(=O)N2CCOCC2)cc1 6.35%
O=C(Cc1ccc(Br)cc1)NCCc1ccc(F)cc1 9.29%
COc1ccc(S(=O)(=O)NC(C)C(=O)N2CCCC2)cc1Cl (stereo not given) 1.21%
Cc1ccnc(Nc2nc(-c3ccc(O)cc3O)cs2)c1 15.2%
CCOc1ccc(Nc2nc(-c3cccnc3)cs2)cc1 6.12%
Cc1cccc(Nc2nc(-c3ccc(O)cc3O)cs2)n1 -2.8%
COc1ccc(-c2csc(Nc3ccccc3)n2)cc1 15.5%
Cc1ccc(-c2csc(Nc3ccccn3)n2)cc1 14%
COc1cccc(Nc2nc(-c3cccnc3)cs2)c1 10.7%
c1ccc(-c2csc(Nc3ccccn3)n2)cc1 13.5%
CN(C)c1ccc(Nc2nc(-c3cccnc3)cs2)cc1 14.4%
Cc1cccc2cc(COC(=O)COc3ccccc3)c(=O)[nH]c12 12%
CCC(=O)Oc1ccc(NC(=O)CSCc2ccccc2)cc1 13.9%
COc1ccc(CCNC(=O)COC(=O)Cc2ccccc2[N+](=O)[O-])cc1 3.96%
CCOC(=O)c1ccc(S(=O)(=O)N2CC(=O)Nc3ccccc32)cc1 8.64%
COc1ccc(-c2csc(NCc3ccco3)n2)cc1 12%
c1coc(CNc2nc(-c3ccncc3)cs2)c1 5.25%
c1ccc(-c2csc(Nc3ncccn3)n2)cc1 0.5%
Cc1ccc(Nc2nc(-c3c(C)nc4ncccn34)cs2)cc1 11.3%
c1cncc(Nc2nc(-c3ccncc3)cs2)c1 6.09%
c1ccc(-c2csc(Nc3cccnc3)n2)cc1 3.24%
Cc1nc2ncccn2c1-c1csc(Nc2ccccc2)n1 11%
CC(=O)Nc1ccc(-c2csc(Nc3ncccn3)n2)cc1 7.36%
O=C(O)CN1C(=O)NC2(CCc3ccccc32)C1=O (stereo not given) 2.93%
Cc1noc(C)c1S(=O)(=O)N1CCCC(C(=O)NCC2CCCO2)C1 (stereo not given) 4.53%
CC(C)c1ccc(NC2CCCN(C(=O)CCN3CCCO3)C2)cc1 (stereo not given) 2.53%
CC(C)c1ccc(NC2CCCN(C(=O)CN3CCOC3=O)C2)cc1 (stereo not given) 8.4%
CC(C)c1ccc(NC2CCCN(C(=O)CCN3Cc4ccccc4C3=O)C2)cc1 (stereo not given) 4.84%
COc1ccc(NC2CCCN(C(=O)CCCN3CCCCC3=O)C2)cc1 (stereo not given) 29.9%
COc1ccc(NC2CCCN(C(=O)CN3CCOC3=O)C2)cc1OC (stereo not given) 22.5%
COc1ccc(NC2CCCN(C(=O)CCN3CCOCC3)C2)cc1 (stereo not given) 12.5%
CN1OC[C@@H]2CN(Cc3cc(Cl)cc(Cl)c3)[C@H](c3cccc(-c4ccc(C#N)cc4)c3)C[C@@H]21 13.8%
COc1ccc(OCc2nnc(SCC(=O)N3CCCC3)o2)cc1 5.88%
CC1CN(Cc2ccccc2Cl)CC(C)O1 (stereo not given) 16.3%
O=C(COc1ccccc1[N+](=O)[O-])Nc1cccc(C(=O)Nc2ccccc2C(=O)O)c1 17.3%
C=CCC1NS(=O)(=O)O[C@H](CCCC)[C@@H]1O (stereo not given in full) -14.4%
O=C(O)CCC(=O)OCCc1cc2ccccc2c(=O)o1 -1.63%
O=C(c1ccc(=O)n(Cc2ccc(Cl)c(Cl)c2)c1)N1CCOCC1 1.2%
CC(C)N1C(=O)CSC1c1ccc(Br)cc1 (stereo not given) 9.21%
Cc1ccsc1/C=N/NC(=O)c1cccnc1 6.67%
COc1ccc(/C=N/NC(=O)c2cccnc2)c2ccccc12 10.9%
O=C(N/N=C/c1cccc2ccccc12)c1cccnc1 7.15%
Cc1ccccc1/C=N/NC(=O)c1cccnc1 4.63%
